Assay results reported in PubChem BioAssay (NCATS).
Values without a mark were called inactive. Inconclusive results are not listed. A call without a number means that no potency is given here. The source made the active and inactive calls. Unless noted, calls follow the shape of the dose curve; as a rule, active = well fitted curve in the direction sought with a large enough effect; inconclusive = small, poorly fitted or top-dose-only effect, or another doubt; inactive = no such curve, though single readings can be large; an effect the other way counts as inactive or inconclusive.

Experiments:
[1] = molecular target: Lysosomal acid glucosylceramidase (Homo sapiens) (UniProt P04062); experiment: Glucocerebrosidase-p2 (AID 348; in the data active = potency below about 10 µM; also: potency is read from the fitted curve at half-maximal effect); conditions: purified GBA, blue fluorogenic substrate, 40 min
In short: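 Normal human glucocerebrosidase (0.2 nM) with blue fluorogenic substrate (80 uM final) in citrate/phosphate pH 5.9 with 10mM sodium taurocholate, 0.01% tween-20; 40 min RT, NaOH/glycine stop; fluorescence Ex 365/Em 440; AC50 from a titration from 0.6 nM upwards.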

[2] = AP1 Signaling Pathway (AID 357; active = well fitted curve in either direction with a large enough effect, not every such curve was filed as active;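 also: ME-180 reporter cells stimulated with EGF at its EC50 level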); conditions: ME-180 AP-1-bla reporter, EGF-induced, beta-lactamase ratio, 5 h; at 7.69 µM (top of the series) unless noted
In short: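 Cells are seeded overnight, exposed to compound titrations and an EC50 level of EGF for 5 hours at 37 °C, then loaded with CCF4 dye for 2.5 hours. Beta-lactamase activity under the AP-1 element is read as a blue/green ratio.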

[3] = NFAT Signaling Pathway (AID 444; active = well fitted curve in either direction with a large enough effect, not every such curve was filed as active;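 also: carbachol stimulus at about its EC50 of 1 µM final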); conditions: Jurkat NFAT-bla M1, carbachol, beta-lactamase ratio, 5 h; at 7.69 µM (top of the series) unless noted
In short: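 Jurkat cells with NFAT-driven β-lactamase reporter and co-expressed M1 receptor, stimulated with carbachol (final 1 uM, ~EC50), compound titration, 5 h at 37 °C. CCF4 loaded 1 h at RT; 460/530 nm ratio gave %activity and AC50.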

[4] = molecular target: Glucocorticoid receptor (Homo sapiens) (UniProt P04150); experiment: GR-GFP Redistribution (AID 450;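 active = compounds whose dose series gives a full or clear partial fitted curve of increased nuclear translocation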; also: potency is read from the fitted curve at half-maximal effect); conditions: U2OS GR-GFP nuclear translocation, laser cytometry, 2 h
[5] = molecular target: Glucocorticoid receptor (Homo sapiens) (UniProt P04150); experiment: GR-EFC Redistribution (AID 451; calls by dose curve; also: potency is read from the fitted curve at half-maximal effect); conditions: CHO-K1 GR-EFC translocation, beta-gal luminescence, 2 h
In short: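 CHO-K1 cells expressing nuclear EA and GR-ED fragments of b-gal; compounds titrated up to 46 uM final, 2 h at 37 C. GR nuclear translocation read as complemented b-gal luminescence after 1 h RT detection.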

[6] = molecular target: Mitogen-activated protein kinase 10 (Mus musculus) (UniProt Q61831); experiment: JNK3 AlphaScreen Assay (AID 530; active = well fitted curve in either direction with a large enough effect, not every such curve was filed as active;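 also: kinase came from lysate of stimulated human HepG2 cells; signal reports phosphorylation of biotinylated GST-cJun 1-79 at Ser73 with 10 µM ATP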)
In short: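 HepG2 lysate (IL-1b/TNFa pre-activated) + biotin-GST-cJun 1-79 + anti-pSer73 cJun; cpd titration, 15 min RT; ATP 10 uM start; Tris pH 7.6, MgCl2, DTT, vanadate; beads in EDTA buffer; AlphaScreen.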

[7] = molecular target: 3',5'-cyclic-AMP phosphodiesterase 4B (Homo sapiens) (UniProt Q07343); experiment: qHTS Assay for Inhibitors of PDE-IV (AID 607; active = well fitted activation curve with a large enough effect in the main read-out, with a control signal flat, not every such curve was filed as active; also: potency is read from the fitted curve at half-maximal effect)
In short: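 HEK293 ACTOne cells with CNG channel (1000/well), endogenous PDE4; membrane potential dye, compounds up to 22.9 uM final. Fluorescence Ex 535/Em 590; RO 20-1724 (100 uM final) as reference.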

[8] = molecular target: Dual specificity protein kinase CLK4 (Homo sapiens) (UniProt Q9HAZ1); experiment: qHTS Assay for Inhibitors of CDC-like Kinase 4 (Kinase-Glo Assay) (AID 1770); also: nearly all actives have a fitted effect of over 65% in size; also: potency is read from the fitted curve at half-maximal effect
In short: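 25 nM Clk4 with 100 uM RS repeat peptide and 1 uM ATP (final) in Tris pH7.5, 10 mM MgCl2, 4.5 h at room temperature. Remaining ATP measured by Kinase-Glo luciferase luminescence.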

[9] = molecular target: Dual specificity protein kinase CLK4 (Homo sapiens) (UniProt Q9HAZ1); experiment: qHTS Assay for Inhibitors of CDC-like Kinase 4 (ADP-Glo Assay) (AID 1771); also: nearly all actives have a fitted effect of over 70% in size; also: potency is read from the fitted curve at half-maximal effect
In short: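 25 nM Clk4, 100 uM RS peptide, 1 uM ATP (final); 2 mM MgCl2, 0.5 mM EGTA, 2.5 mM DTT, 0.01% Triton X-100; 1 hr RT. ADP-Glo readout: ATP depletion 45 min, conversion/luciferase 30 min, luminescence.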

[10] = molecular target: Dual specificity protein kinase CLK4 (Homo sapiens) (UniProt Q9HAZ1); experiment: qHTS Assay for Inhibitors of CDC-like Kinase 4 (ADP-FP Assay) (AID 1795); also: nearly all actives have a fitted effect of over 60% in size; also: potency is read from the fitted curve at half-maximal effect;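 as to activity change, negative = inhibition: recombinant human CLK4 phosphorylating RS repeat peptide at 1 µM ATP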
In short: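 Recombinant Clk4 (6.25 nM) phosphorylated 100 uM RS repeat peptide with 1 uM ATP in 25 mM Tris pH 7.5, 10 mM MgCl2, 0.5 mM EGTA, 2.5 mM DTT, 0.01% Triton X-100 for 1 h. ADP was detected by Transcreener ADP2 competitive fluorescence polarization after 30 min at room temperature.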

[11] = molecular target: Ubiquitin carboxyl-terminal hydrolase 1 (Homo sapiens) (UniProt O94782); experiment: Inhibitors of USP1/UAF1: Pilot qHTS (AID 504865);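 also: rhodamine fluorescence freed from ubiquitin-rhodamine substrate followed over time; top concentration of the series differs between compounds; nearly all actives have a fitted effect of over 35% in size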
In short: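 USP1/UAF1 complex at 1 nM preincubated 15 min at room temperature with compound, then Ub-Rho substrate added at 150 nM final. Fluorescence (480/540 nm) read kinetically in 50 mM HEPES pH 7.8, 0.5 mM EDTA, 1 mM TCEP, 0.1 mg/ml BSA, 0.01% Tween-20.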

[12] = qHTS Assay for Identification of Small Molecule Agonists for Hypoxia Response Element Signaling Pathway (AID 914; active = well fitted activation curve with a large enough effect in the signal ratio, with a control signal flat, not every such curve was filed as active; the % refers to the signal ratio); conditions: ME-180 (cervical carcinoma) HRE-bla reporter, beta-lactamase ratio, CoCl2, 17 h; activation: hits give high values
In short: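 HRE-bla ME-180 assay for agonist-like enhancement of an EC50 CoCl2 stimulus: 17 h at 37 degrees Celsius, CCF4 for 2.5 h, ratiometric 460/530 nm signal converted to %Activity and fitted to AC50.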

[13] = Stat Signaling Pathway (AID 446; active = well fitted curve in either direction with a large enough effect, not every such curve was filed as active;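 also: ME-180 cervical cancer cells given 40 pM IL-6 alongside compound; SIE-controlled beta-lactamase reporter measured as 460/530 nm FRET emission ratio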)
In short: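 Normalization used AC90 stimulation (300 pM IL-6) and AC90 inhibition (125 nM pan-JAK inhibitor at 40 pM IL-6). The underlying signal is SIE-driven beta-lactamase in ME-180 cells after 5 h IL-6 exposure with compound.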

[14] = molecular target: Cytochrome P450 3A4 (Homo sapiens) (UniProt P08684); experiment: qHTS Assay for Activators of Cytochrome P450 3A4 (AID 885); also: nearly all actives have a fitted effect of over 65% in size
In short: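 Human CYP3A4 dealkylates Luciferin-PPXE to luciferin, which luciferase detection converts to light. Substrate was at its KM (25uM), buffer 200mM KPO4, reaction 60 min at RT.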

[15] = molecular target: Cytochrome P450 2C19 (Homo sapiens) (UniProt P33261); experiment: qHTS Assay for Inhibitors and Substrates of Cytochrome P450 2C19 (AID 899); also: potency is read from the fitted curve at half-maximal effect; nearly all actives have a fitted effect of over 60% in size
In short: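 5 nM human CYP2C19 with 10uM Luciferin-H EGE (at KM) in 50mM KPO4, compound preincubated 10 min at 37C, then NADPH regeneration for 60 min at 37C. Luciferin read by luminescence after detection reagent; normalized to 57uM ketoconazole as full inhibition.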

[16] = molecular target: Cytochrome P450 2C9 (Homo sapiens) (UniProt P11712); experiment: qHTS Assay for Inhibitors and Substrates of Cytochrome P450 2C9 (AID 883); also: potency is read from the fitted curve at half-maximal effect; nearly all actives have a fitted effect of over 60% in size
In short: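 Human CYP2C9 (10nM) with Luciferin-H at 100uM (its KM) in 25mM KPO4; compound preincubated 10 min at 37C, then NADPH regeneration for 60 min at 37C. Luciferin read by luminescence after detection reagent; normalized to 57uM sulphaphenazole as full inhibition.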

[17] = molecular target: Cytochrome P450 1A2 (Homo sapiens) (UniProt P05177); experiment: p450-cyp1a2 (AID 410; calls by dose curve; also: potency is read from the fitted curve at half-maximal effect)
In short: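 20nM CYP1A2, 100uM Luciferin-ME (=Km), 100mM KPO4; cpd 10 min RT; +NADPH regen, 60 min RT; stop/detect 20 min; luminescence. Normalized to furafylline 57 uM = full inhibition.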

Sequence of Lysosomal acid glucosylceramidase (Homo sapiens) (P04062 whole entry, looked up): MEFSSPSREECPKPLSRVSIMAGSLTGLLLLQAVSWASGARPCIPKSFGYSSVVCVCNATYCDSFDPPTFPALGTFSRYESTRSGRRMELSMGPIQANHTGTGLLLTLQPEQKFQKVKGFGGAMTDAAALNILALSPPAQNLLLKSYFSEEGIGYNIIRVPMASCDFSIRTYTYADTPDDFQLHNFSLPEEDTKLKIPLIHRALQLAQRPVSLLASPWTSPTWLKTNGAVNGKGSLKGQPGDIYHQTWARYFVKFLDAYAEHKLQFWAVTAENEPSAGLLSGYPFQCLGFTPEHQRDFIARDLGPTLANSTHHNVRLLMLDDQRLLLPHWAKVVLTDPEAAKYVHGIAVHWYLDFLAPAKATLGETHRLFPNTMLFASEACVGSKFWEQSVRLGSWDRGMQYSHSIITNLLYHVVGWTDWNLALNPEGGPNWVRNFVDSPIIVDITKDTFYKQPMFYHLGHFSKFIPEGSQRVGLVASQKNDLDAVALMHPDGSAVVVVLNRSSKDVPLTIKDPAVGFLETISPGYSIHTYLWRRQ
Sequence of Dual specificity protein kinase CLK4 (Homo sapiens) (Q9HAZ1 whole entry, looked up): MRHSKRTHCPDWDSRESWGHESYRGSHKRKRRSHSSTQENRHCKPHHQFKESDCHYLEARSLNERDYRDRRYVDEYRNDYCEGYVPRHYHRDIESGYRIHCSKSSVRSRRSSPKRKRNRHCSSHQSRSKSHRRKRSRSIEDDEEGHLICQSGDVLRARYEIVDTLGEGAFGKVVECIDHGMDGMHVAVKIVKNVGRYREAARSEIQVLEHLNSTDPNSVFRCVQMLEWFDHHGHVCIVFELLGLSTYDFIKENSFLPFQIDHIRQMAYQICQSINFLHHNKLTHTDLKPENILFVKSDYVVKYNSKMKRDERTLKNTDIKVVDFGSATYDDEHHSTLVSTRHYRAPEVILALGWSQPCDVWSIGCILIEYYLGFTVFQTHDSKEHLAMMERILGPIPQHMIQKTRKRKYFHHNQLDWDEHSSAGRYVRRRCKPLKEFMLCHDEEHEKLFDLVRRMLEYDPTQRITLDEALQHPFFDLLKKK
Sequence of 3',5'-cyclic-AMP phosphodiesterase 4B (Homo sapiens) (Q07343 whole entry, looked up): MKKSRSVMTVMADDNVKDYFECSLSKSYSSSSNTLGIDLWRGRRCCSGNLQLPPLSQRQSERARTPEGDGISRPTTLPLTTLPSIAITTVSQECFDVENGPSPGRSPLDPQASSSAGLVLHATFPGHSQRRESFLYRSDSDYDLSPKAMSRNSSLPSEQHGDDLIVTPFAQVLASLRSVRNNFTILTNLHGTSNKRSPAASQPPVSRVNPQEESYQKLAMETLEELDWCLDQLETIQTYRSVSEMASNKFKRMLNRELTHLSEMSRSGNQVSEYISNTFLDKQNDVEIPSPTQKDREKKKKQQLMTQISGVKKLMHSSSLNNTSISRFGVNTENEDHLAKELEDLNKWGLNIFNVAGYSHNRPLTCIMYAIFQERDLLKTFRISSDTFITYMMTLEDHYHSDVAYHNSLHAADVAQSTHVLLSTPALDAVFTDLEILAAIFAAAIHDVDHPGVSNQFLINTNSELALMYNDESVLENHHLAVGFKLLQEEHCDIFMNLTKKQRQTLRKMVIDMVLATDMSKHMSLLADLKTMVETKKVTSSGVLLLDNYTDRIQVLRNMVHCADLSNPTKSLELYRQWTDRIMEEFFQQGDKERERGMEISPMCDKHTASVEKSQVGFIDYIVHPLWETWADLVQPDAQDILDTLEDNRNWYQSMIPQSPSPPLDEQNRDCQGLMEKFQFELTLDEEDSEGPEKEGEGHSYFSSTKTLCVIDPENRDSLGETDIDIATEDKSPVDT
Sequence of Cytochrome P450 3A4 (Homo sapiens) (P08684 whole entry, looked up): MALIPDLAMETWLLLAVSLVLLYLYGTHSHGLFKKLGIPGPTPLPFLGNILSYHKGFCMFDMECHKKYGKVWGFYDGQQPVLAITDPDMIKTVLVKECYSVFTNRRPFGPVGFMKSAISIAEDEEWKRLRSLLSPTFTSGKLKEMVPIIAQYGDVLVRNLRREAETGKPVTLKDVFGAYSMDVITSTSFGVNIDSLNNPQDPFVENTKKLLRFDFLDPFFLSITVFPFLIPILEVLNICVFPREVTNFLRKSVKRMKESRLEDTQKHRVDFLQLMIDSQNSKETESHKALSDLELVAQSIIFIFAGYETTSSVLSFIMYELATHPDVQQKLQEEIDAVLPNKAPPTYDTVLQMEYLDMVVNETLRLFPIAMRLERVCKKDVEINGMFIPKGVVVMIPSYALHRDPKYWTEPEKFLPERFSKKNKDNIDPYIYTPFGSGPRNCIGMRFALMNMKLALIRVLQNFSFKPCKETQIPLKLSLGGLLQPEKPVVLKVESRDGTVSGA
Sequence of Glucocorticoid receptor (Homo sapiens) (P04150 whole entry, looked up, the tested form may be a part): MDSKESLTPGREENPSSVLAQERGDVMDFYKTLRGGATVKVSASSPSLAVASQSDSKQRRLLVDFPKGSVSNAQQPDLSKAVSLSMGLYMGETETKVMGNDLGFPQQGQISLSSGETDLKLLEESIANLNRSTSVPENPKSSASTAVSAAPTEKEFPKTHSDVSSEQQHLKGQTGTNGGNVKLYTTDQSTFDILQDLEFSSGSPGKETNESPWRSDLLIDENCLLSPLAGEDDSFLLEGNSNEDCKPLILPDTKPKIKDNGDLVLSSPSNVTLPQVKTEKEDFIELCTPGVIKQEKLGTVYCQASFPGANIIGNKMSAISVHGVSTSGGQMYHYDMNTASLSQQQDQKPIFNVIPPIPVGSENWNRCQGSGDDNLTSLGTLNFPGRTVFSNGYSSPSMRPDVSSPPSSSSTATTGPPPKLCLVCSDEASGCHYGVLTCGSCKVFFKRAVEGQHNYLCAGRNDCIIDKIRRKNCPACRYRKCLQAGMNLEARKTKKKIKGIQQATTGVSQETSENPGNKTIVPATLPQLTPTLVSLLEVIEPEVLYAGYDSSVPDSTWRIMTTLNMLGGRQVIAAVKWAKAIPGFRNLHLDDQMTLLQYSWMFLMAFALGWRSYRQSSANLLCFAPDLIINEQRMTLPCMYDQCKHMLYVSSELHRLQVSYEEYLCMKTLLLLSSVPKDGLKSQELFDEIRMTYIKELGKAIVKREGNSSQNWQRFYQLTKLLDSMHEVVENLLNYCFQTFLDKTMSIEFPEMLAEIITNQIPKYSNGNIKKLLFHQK
Sequence of Ubiquitin carboxyl-terminal hydrolase 1 (Homo sapiens) (O94782 whole entry, looked up): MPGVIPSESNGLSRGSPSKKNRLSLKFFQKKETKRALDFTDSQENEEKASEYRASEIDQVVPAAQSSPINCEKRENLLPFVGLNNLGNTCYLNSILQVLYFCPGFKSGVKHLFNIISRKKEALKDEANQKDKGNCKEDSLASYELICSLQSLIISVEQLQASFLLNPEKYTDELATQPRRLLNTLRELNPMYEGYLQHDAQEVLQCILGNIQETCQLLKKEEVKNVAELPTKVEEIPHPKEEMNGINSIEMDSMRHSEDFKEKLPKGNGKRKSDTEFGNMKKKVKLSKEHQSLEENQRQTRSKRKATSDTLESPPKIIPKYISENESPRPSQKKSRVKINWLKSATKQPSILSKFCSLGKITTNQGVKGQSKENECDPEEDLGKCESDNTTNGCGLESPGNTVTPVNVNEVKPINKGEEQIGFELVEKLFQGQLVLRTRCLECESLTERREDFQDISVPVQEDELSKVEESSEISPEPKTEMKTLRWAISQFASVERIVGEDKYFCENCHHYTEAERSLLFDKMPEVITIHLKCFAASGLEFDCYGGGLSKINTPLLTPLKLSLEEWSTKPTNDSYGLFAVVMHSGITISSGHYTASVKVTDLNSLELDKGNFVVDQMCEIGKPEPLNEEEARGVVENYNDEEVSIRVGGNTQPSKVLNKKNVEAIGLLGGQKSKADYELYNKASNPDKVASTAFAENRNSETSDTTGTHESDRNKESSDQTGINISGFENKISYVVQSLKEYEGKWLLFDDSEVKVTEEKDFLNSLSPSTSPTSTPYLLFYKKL
Sequence of Cytochrome P450 2C9 (Homo sapiens) (P11712 whole entry, looked up): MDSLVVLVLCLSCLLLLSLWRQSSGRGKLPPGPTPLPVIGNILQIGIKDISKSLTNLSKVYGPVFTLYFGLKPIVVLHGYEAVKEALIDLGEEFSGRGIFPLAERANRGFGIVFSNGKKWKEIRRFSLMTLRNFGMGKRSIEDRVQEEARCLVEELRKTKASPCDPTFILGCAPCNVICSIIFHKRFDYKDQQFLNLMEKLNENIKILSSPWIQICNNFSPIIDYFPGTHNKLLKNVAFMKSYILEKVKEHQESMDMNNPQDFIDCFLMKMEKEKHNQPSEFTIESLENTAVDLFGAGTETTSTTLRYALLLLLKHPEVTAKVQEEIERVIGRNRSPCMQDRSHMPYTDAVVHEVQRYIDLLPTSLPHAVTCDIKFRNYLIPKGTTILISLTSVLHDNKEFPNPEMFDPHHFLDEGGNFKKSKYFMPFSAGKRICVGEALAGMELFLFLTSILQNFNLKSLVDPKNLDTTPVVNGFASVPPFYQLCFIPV
Sequence of Cytochrome P450 2C19 (Homo sapiens) (P33261 whole entry, looked up): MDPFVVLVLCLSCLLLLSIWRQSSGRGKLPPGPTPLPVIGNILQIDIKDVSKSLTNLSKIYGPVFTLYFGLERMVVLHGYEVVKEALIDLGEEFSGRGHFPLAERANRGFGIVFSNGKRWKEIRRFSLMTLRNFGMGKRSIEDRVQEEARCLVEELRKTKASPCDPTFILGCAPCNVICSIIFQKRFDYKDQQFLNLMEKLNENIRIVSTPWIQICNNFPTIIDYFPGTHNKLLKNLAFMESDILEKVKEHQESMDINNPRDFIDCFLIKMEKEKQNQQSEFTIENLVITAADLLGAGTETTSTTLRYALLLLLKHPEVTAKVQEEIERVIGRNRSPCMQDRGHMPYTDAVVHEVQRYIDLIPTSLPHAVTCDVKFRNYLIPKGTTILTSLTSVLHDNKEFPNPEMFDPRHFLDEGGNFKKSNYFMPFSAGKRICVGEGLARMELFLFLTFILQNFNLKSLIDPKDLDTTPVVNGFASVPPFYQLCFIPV

Row | SMILES | Potency [1] [µM] | activity change, negative = inhibition [2] [%] | activity change, negative = inhibition [3] [%] | Potency [4] [µM] | Potency [5] [µM] | Potency [6] | Potency [7] | Potency [8] | Potency [9] | Potency [10] | Potency [11] | activation [12] [%] | outcome [13] | outcome [14] | Potency [15] | Potency [16] | Potency [17]
1 | CN1CCN(c2ncc3nc(-c4cccc(C#N)c4)c(=O)n(CCc4ccccc4)c3n2)CC1 | > 11.4 | 11.8 | -0.0285 | > 9.22 | > 46 | inactive | inactive | inactive | inactive | inactive | inactive | – | – | – | – | – | –
2 | O=c1c(CCc2ccccc2)nc2cnc(N3CCOCC3)nc2n1-c1ccccc1 | > 11.4 | 1.07 | 1.96 | > 9.22 | > 46 | inactive | – | inactive | inactive | inactive | inactive | -5.71 | – | – | – | – | –
3 | Cc1cccc(CNc2ncncc2-c2ccccc2CN(C)C)c1 | > 11.4 | 1.18 | – | > 46 | > 46 | inactive | inactive | inactive | inactive | inactive | inactive | – | – | – | – | – | –
4 | CN1CCN(c2ncc3nc(CCc4ccccc4)c(=O)n(CCc4ccccc4)c3n2)CC1 | > 11.4 | -6.08 | -18.1 | > 9.22 | > 46 | inactive | – | inactive | inactive | inactive | inactive | – | inactive | – | – | – | –
5 | O=c1c(-c2cccc(F)c2)nc2cncnc2n1Cc1ccc(F)cc1 | > 11.4 | -9.74 | -4.79 | > 9.22 | > 46 | inactive | inactive | inactive | inactive | inactive | inactive | – | inactive | – | – | – | –
6 | O=c1c(-c2ccccc2)nc2cnc(Oc3ccccc3)nc2n1C[C@H]1CCCO1 | > 11.4 | 180 | 4.49 | > 9.22 | > 46 | inactive | inactive | inactive | inactive | inactive | – | – | inactive | – | – | – | –
7 | COc1ccc(-n2c(=O)c(CCc3ccccc3)nc3cnc(OC)nc32)cc1 | > 11.4 | -14.2 | 0.705 | > 9.22 | – | inactive | 2 µM (active) | inactive | inactive | inactive | inactive | -18.9 | inactive | inactive | 6.31 µM (active) | – | –
8 | COc1ccc2[nH]cc(CCNc3ncncc3-c3ccc4c(c3)OCO4)c2c1 | > 11.4 | -27.8 | – | > 46 | > 46 | inactive | inactive | 8.91 µM (active) | 7.08 µM (active) | 10 µM (active) | inactive | – | inactive | – | – | – | –
9 | COc1ccc(-c2nc3cnc(Oc4cccc(Cl)c4)nc3n(C[C@H]3CCCO3)c2=O)cc1 | > 11.4 | -13.7 | – | > 9.22 | > 46 | – | inactive | inactive | inactive | inactive | inactive | – | – | inactive | – | 5.01 µM (active) | –
10 | COCCn1c(=O)c(-c2ccccc2)nc2cnc(Oc3cccc(Cl)c3)nc21 | > 11.4 | – | -9.21 | > 9.22 | > 46 | inactive | inactive | inactive | inactive | inactive | inactive | – | inactive | inactive | – | 0.501 µM (active) | 1 µM (active)
11 | COc1ccccc1-c1nccc(N2CCN(C)CC2)n1 | > 11.4 | 15.6 | -18.8 | > 46 | > 46 | inactive | inactive | inactive | inactive | inactive | inactive | 26.2 | inactive | – | – | – | –
12 | O=c1c(CCc2ccccc2)nc2cnc(N3CCNCC3)nc2n1-c1ccccc1 | > 11.4 | -11.6 | 6.64 | > 9.22 | > 46 | inactive | inactive | inactive | inactive | inactive | inactive | – | inactive | – | – | – | –
13 | Cc1nc2cnc(OCc3ccccc3)nc2n(CCc2ccccc2)c1=O | > 11.4 | 2.1 | -10.4 | > 9.22 | > 46 | – | – | inactive | inactive | inactive | inactive | – | inactive | inactive | – | – | –
14 | N#CCCn1c(=O)c(-c2cccc(C#N)c2)nc2cnc(Oc3cccc(Cl)c3)nc21 | > 11.4 | -14.2 | -6.45 | > 9.22 | > 46 | inactive | inactive | inactive | inactive | inactive | inactive | – | inactive | – | – | – | –
